Out of some 310,000 compounds screened, about 18,000 (5.8%) were called active. Roughly 22% stayed inconclusive and do not appear here. What follows is part of a selection rich in actives, with near analogues and random picks from the rest. Values without a mark were called inactive. Calls follow the shape of the dose curve; as a rule, active = well fitted inhibition curve with a large enough effect; inconclusive = small, poorly fitted or top-dose-only effect, or another doubt; inactive = no such curve, though single readings can be large or run the other way.
Test: Primary qHTS for delayed death inhibitors of the malarial parasite plastid, 48 hour incubation
Conditions: P. falciparum luciferase growth in erythrocytes; series mostly up to 28.7 µM; activity change, negative = inhibition: at the top concentration
In short: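 Luciferase-expressing P. falciparum in infected erythrocytes (2% hematocrit, 0.1% parasitemia final) in RPMI 1640/0.5% Albumax were exposed to compound for 48 hours at 37 C, 5% CO2; growth read as luminescence.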
% is scaled to controls: 0 for no effect and ±100 for the full control effect; potency is read from the fitted curve at half-maximal effect.

SMILES	activity change, negative = inhibition [%]	Potency
CCc1ccccc1S(=O)(=O)Cc1ccc(C(=O)NCCc2ccccc2)o1	-4.64	
Cc1ccc(N(CC(=O)Nc2cccc(N(C)S(C)(=O)=O)c2)S(C)(=O)=O)cc1	8.82	
Cc1ccc(C(=O)Nc2nnc(C3=COCCO3)o2)cc1C	-24.4	
Cc1ccc2c(c1)N(CC(=O)N1CCCC(C)C1)C(=O)CO2 (stereo unspecified)	13.8	
CS(=O)(=O)N1CCCC(C(=O)Nc2ccccc2C(F)(F)F)C1 (stereo unspecified)	45.1	
C=CCn1c(=NC(=O)c2cccs2)sc2cc(NC(C)=O)ccc21	105	
CC(C)(C)OC(=O)NC(Cc1ccccc1)C(=O)NC(CSC1CCCCO1)C(=O)NN (stereo unspecified)	29.4	
Cc1ccc(S(=O)(=O)N(C)CC(=O)NC2CCCC2)cc1	-26.8	
CC(=O)c1c(C)[nH]c(C(=O)CN2C(=O)NC(C)(C)C2=O)c1C	16.6	
O=C1[C@H]2[C@@H](c3ccc(F)cc3)N3C(=O)N(c4ccc(C(F)(F)F)cc4)C(=O)[C@@]3(Cc3ccccc3)[C@H]2C(=O)N1C1CCCCC1		4.65 µM (active)
Nc1c(C(=O)OCC(=O)Nc2ccc(OC(F)F)cc2)[nH]c(=O)[nH]c1=O	19.4	
C=CCC(NCc1ccco1)c1ccc(OC)cc1 (stereo unspecified)	-2.5	
COc1ccc(CNC(=O)C(=O)NCC2OCCN2C(=O)c2ccc(OC)cc2)cc1 (stereo unspecified)	-15.6	
CN1CCN(C(=O)CCc2ncc(C(F)(F)F)cc2Cl)CC1	-0.581	
COc1ccc(OCC(=O)NCCS(=O)(=O)N2CCN(c3ccc(F)cc3)CC2)cc1	-0.428	
O=C(/C=C/c1ccco1)NC(=S)Nc1ccccc1Br	16.6	
COc1ccc(C(=O)Nc2ccc(C(=O)NCC3CCCO3)cc2)c(OC)c1OC (stereo unspecified)	-27.4	
Cc1ccc(C)c(C(=O)N2CCC(n3nccc3NC(=O)C3CC3)CC2)c1	4.41	
Cc1cc(OCC(=O)Nc2c(C)n(C)n(-c3ccccc3)c2=O)ccc1[N+](=O)[O-]	39.8	
COc1cccc(CNC(=O)c2cccnc2Sc2ccc(Cl)cc2)c1	-4.1	
CCN1CCN(c2nc(Nc3cccc(F)c3)nc(N)c2[N+](=O)[O-])CC1		13.1 µM (active)
CCCCCCC(=O)Nc1nc(C)c(-c2csc(Nc3cccc(OC)c3)n2)s1		5.22 µM (active)
CCOc1ccc(-n2c(O)c(/C=N/Nc3nc(C)cc(C)n3)c3ccccc3c2=O)cc1		4.15 µM (active)
CC(C)c1c(C(=O)N/N=C/c2ccccc2C(=O)O)nnn1-c1nonc1N	31.1	
O=C(CN1CCCCC1)Nc1ccccc1C(=O)NC1CC1	14	
COc1ccc(N2CCN(C(=O)CN3C(=O)COc4ccccc43)CC2)cc1	2.97	

SMILES	activity change, negative = inhibition [%]	Potency
CCOc1ccc(-n2c(N)c(C(=O)NCC3CCCO3)sc2=S)cc1 (stereo unspecified)	8.29	
CCN(Cc1ccccc1)C(=O)Cc1ccc(OC)c(S(=O)(=O)N2CCOCC2)c1	-15.6	
O=C(Nc1cccc(Cl)c1N1CCOCC1)c1cccnc1	-0.0104	
Nc1nnc(SCC(=O)NCC(=O)Nc2ccc(F)c(F)c2F)s1	5.81	
COC(=O)c1c(NC(=O)C2CC(C)=C(C)CC2C(=O)O)sc2c1CCCCC2 (stereo unspecified)	1.83	
CCN1CCN(CCNC(=O)c2ccc3c(c2)NC(=O)/C(=C\c2ccc(OC)c(OC)c2)S3)CC1		9.28 µM (active)
CC1CN(C2CCCCC2)c2nc3c(c(=O)n(C)c(=O)n3C)n2C1 (stereo unspecified)	-9.99	
COc1ccc(CCNC(=O)CN2CCC(n3nnc4cc(F)ccc43)CC2)cc1OC		7.38 µM (active)
CCOC(=O)c1c(-c2ccc(C)cc2)csc1/N=C(\C)C1=C(O)c2ccccc2C1=O	-24.3	
CCOC(=O)c1c(NC(=S)NC(=O)c2ccco2)sc2c1CCCC2	5.52	
COc1ccc(N2CCC(CNC(=S)Nc3c(C)cccc3C)C2)cc1 (stereo unspecified)		11.7 µM (active)
Cc1ccc(S(=O)(=O)Nc2ccc3ncccc3c2)cc1	12.7	
C=CCn1c(CNS(=O)(=O)c2ccc(Br)cc2)nnc1SC	68.4	
COc1cc2c(cc1NC(=O)COC(=O)/C=C/c1ccccc1)oc1ccccc12	19.8	
CCOC(=O)C(C)n1cnc2c(nnn2-c2ccc(F)cc2)c1=O (stereo unspecified)	56.3	
O=C(CN1CCN(S(=O)(=O)c2ccc(Br)cc2)CC1)Nc1ccccc1C(=O)c1ccccc1		13.1 µM (active)
Cc1nnc(SCC(=O)N2c3ccccc3C(C)(c3ccc(Cl)cc3)CC2(C)C)s1 (stereo unspecified)		10.4 µM (active)
COc1ccc(-n2ncc3c(SCC(=O)NNC(C)=O)ncnc32)cc1	50.2	
CN(CC(=O)Nc1ccc(Cl)c(C(F)(F)F)c1)C(=O)CCC(=O)c1ccccc1	-24.2	
Cc1ccc(C(=O)c2ccc(N3CCN(C)CC3)c([N+](=O)[O-])c2)cc1	1.89	
CC(C)(C)c1ccccc1NC(=O)CN1C(=O)NC2(CCCC2)C1=O	-0.115	
CC(C)CC(=O)c1c[nH]c(C(=O)NCc2ccccc2)c1	-10.2	
C=CCn1c(SCc2ccccc2)nc2c1c(=O)[nH]c(=O)n2C	5.64	
O=C1NCC(=O)N(Cc2ccccc2)/C1=C/c1ccccc1	399	
CSc1ncnc2sc(C)c(C)c12	-21.6	
Cc1c(NC(=O)C(C)Oc2cccc(Cl)c2)c(=O)n(-c2ccccc2)n1C (stereo unspecified)	32.1	

SMILES	activity change, negative = inhibition [%]	Potency
N#CCCN(C(=O)COC(=O)C1CCN(c2ccc(C(F)(F)F)cn2)CC1)c1ccc(F)cc1	-1.84	
CCc1ccc(OCC(=O)N(Cc2ccccc2)C2CCS(=O)(=O)C2)cc1 (stereo unspecified)	-17.9	
O=C1CCC(C(=O)N2CCCCO2)CN1Cc1cccc(C(F)(F)F)c1 (stereo unspecified)	18.2	
O=C(NCC1CCCO1)c1cc2c([nH]c3ccccc32)c(-c2ccc(F)cc2)n1 (stereo unspecified)		9.28 µM (active)
CC(=O)Nc1ccc(S(=O)(=O)N2CCC(C(=O)N[C@@H](Cc3ccccc3)C(=O)O)CC2)cc1	15.3	
Cc1ccc(C)c(S(=O)(=O)N2CCN(CC(=O)Nc3ccc([N+](=O)[O-])cc3)CC2)c1	-29	
COc1cccc(CNn2cn[nH]c2=S)c1OCc1ccccc1		10.4 µM (active)
Cc1cc(C)c2[nH]c(=O)c(C(c3nnnn3Cc3ccc4c(c3)OCO4)N3CCCC3)cc2c1 (stereo unspecified)		13.1 µM (active)
CN1CCN(C(c2cc3cc4c(cc3[nH]c2=O)OCCO4)c2nnnn2C2CCCC2)CC1 (stereo unspecified)	6.19	
CCN(c1ccccc1)S(=O)(=O)c1cc2c(cc1C)n(C)c(=O)c(=O)n2C	19.7	
O=S(=O)(Nc1ccccc1Cl)c1cccc2nsnc12	-17	
COc1cc(-c2noc(C3CCCN(S(=O)(=O)c4cccc(Cl)c4)C3)n2)cc(OC)c1OC (stereo unspecified)		13.1 µM (active)
COc1ccc(-n2c(C)cc(C(=O)COC(=O)c3cc(OC)c(OC)cc3NC(=O)c3cccs3)c2C)cc1		4.15 µM (active)
CC(C)(C)OC(=O)N1CCC(C(=O)NNC(=O)c2ccc(Cl)cc2Cl)CC1	15.3	
Cc1ccc2nc(SCC(=O)NC3CCCC3)[nH]c2c1	22.6	
Nc1nonc1-n1nnc(C(=O)N/N=C/C2CCCCC2)c1-c1ccccc1	11.2	
CCOc1ccc(/C=N/NC(N)=S)cc1	53.1	
CCN1/C(=C/C(=S)Nc2ccccc2)Sc2ccccc21	4.72	
OC(c1nc2ccc(F)cc2[nH]1)C(O)c1nc2ccc(F)cc2[nH]1 (stereo unspecified)	11.2	
COC(=O)c1ccc(COc2ccc(C#N)cc2)o1	7.42	
CCCCCN(C(=O)CCC(=O)OCC(=O)NCc1ccc(OC)cc1)c1c(N)n(CCCC)c(=O)[nH]c1=O	11.3	
CN(C)c1cc[n+](Cc2ccccc2)cc1		0.928 µM (active)
CCCOc1ccc(Cc2c(O)nc(SC)[nH]c2=O)cc1C	-4.88	
CC(=O)Nc1ccc(NS(=O)(=O)c2ccc3c(c2)NC(=O)CC(=O)N3)cc1	19.7	
Cc1n[nH]c(=O)c2c(NC(=O)COC(=O)c3ncc(Cl)c(Cl)c3Cl)oc(C)c12	77.2	
O=C(CN1CCN(Cc2ccccc2)CC1)Nc1ccc(F)c(F)c1	-8.06	

SMILES	activity change, negative = inhibition [%]	Potency
Cn1c(SCC(=O)N2CCCCC2)nc2c(c1=O)SCC2	-1.34	
O=C1c2ccccc2NC(c2ccc(-c3cccc(Cl)c3)o2)N1O (stereo unspecified)	89.3	
COc1ccc(C2(CNC(=O)Cc3ccc(OC)c(OC)c3)CCCC2)cc1	17.5	
O=C(NCc1ccccn1)C1CCN(S(=O)(=O)c2ccc(Br)cc2)CC1	-26.8	
COCCNC(=O)C(c1ccc(C)o1)N(Cc1ccccc1)C(=O)Cn1nnc2ccccc21 (stereo unspecified)	-22.6	
O=C(c1cc2sccc2n1Cc1ccc(F)cc1)N1CCc2ccccc21		14.7 µM (active)
CCCCC(=O)Nc1c2c(nn1-c1ccc([N+](=O)[O-])cc1)CS(=O)(=O)C2	11.6	
Cc1ccc(-c2nn(-c3ccc(F)cc3)cc2C(=O)NCC(c2cccs2)N2CCOCC2)cc1 (stereo unspecified)		10.4 µM (active)
Cc1cc2oc(=O)cc(CN3CCN(S(=O)(=O)c4cccs4)CC3)c2cc1C(C)C		10.4 µM (active)
CCCCC(CC)CNCc1cccn1CCN1CCOCC1 (stereo unspecified)		11.7 µM (active)
O=C(NCc1ccccc1)C1CCCN(S(=O)(=O)c2cccs2)C1 (stereo unspecified)	14.9	
CN(CC(=O)NCc1ccc2c(c1)OCO2)CC(=O)Nc1ccc(F)c(F)c1F	-11.9	
COc1ccccc1NC(=O)COC(=O)c1ccccc1SCC(=O)N1CCCC1	4.59	
Cc1cc(NC(=O)CCS(=O)(=O)c2ccc(F)cc2)no1	-24.6	
CCCc1cc(=O)oc2c(C)c(OCC(=O)Nc3ccccn3)ccc12	-9.35	
CC(Oc1ccccc1)C(=O)Nc1oc(-c2ccco2)c(-c2ccco2)c1C#N (stereo unspecified)	33.3	
O=C(OCC(=O)N1CCCCCC1)c1cnc(Cl)c(Cl)c1	-3.82	
COc1ccc(C(=O)OCC(=O)NCCCc2ccccc2)cc1OC	7.29	
O=C(Nc1ncccn1)c1cccs1	22.9	
Cc1ccccc1Nc1nc(-c2cccnc2)cs1	20.1	
O=C(Nc1nnc(S(=O)(=O)N2CCOCC2)s1)c1cccc(Br)c1	-13.8	
O=C(Nc1ccon1)c1sc2ccccc2c1Cl	21.9	
CCN(c1ccccc1)S(=O)(=O)c1ccc(OCC(=O)N2CCCC2)cc1		9.28 µM (active)

From PubChem BioAssay AID504832 (National Center for Advancing Translational Sciences (NCATS), 2011)
